# Values without a mark were called inactive.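 How the source made its calls: active means viability loss from added drug above about 55%, and viability with drug at most 40%, in both replicates (limit read from the data, passing the limit was not always enough); inconclusive means both conditions met in only one replicate; inactive means neither replicate meets both conditions.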
# Test: MRP1 drug-resistance reversers in H69AR cells – cell-based, doxorubicin co-treatment, pilot screen (AID 601)
# Conditions: H69AR cells + 2 uM doxorubicin, CellTiter-Glo, 72 h; at 10 µM; hits give high values
row,Structure (SMILES),differential viability (reversal) [%]
1,CCCNCC(O)COc1ccccc1C(=O)CCc1ccccc1 (stereo not given),2.24
2,CC(C)(S)[C@@H](N)C(=O)O,15.4
3,CC(=O)OCC(=O)[C@@]1(O)CC[C@H]2[C@@H]3CCC4=CC(=O)C=C[C@]4(C)[C@@]3(Cl)[C@@H](Cl)C[C@@]21C,-13
4,CCOC(=O)CCC(=O)O[C@H]1[C@H](O[C@@H]2[C@@H](C)[C@H](O[C@H]3C[C@@](C)(OC)[C@@H](O)[C@H](C)O3)[C@@H](C)C(=O)O[C@H](CC)[C@@](C)(O)[C@H](O)[C@@H](C)C(=O)[C@H](C)C[C@@]2(C)O)O[C@H](C)C[C@@H]1N(C)C,-0.63
5,CC(C)[N+](C)(CCOC(=O)C1c2ccccc2Oc2ccccc21)C(C)C,2.38
6,O=c1n(CCCN2CCN(c3cccc(Cl)c3)CC2)nc2ccccn12,-7.03
7,CN(C)CCOC(C)(c1ccccc1)c1ccccn1 (stereo not given),-11.6
8,Nc1ccc(S(=O)(=O)NC(=O)c2ccccc2)cc1,6.16
9,Nc1ccc2[nH]ncc2c1,-6.96
10,CCCCOc1ccc(OCCCN2CCOCC2)cc1,7.79
11,Nc1nc(F)nc2c1ncn2[C@@H]1O[C@H](CO)[C@@H](O)[C@@H]1O,-2.94
12,CC(C)(C)NC[C@H](O)COc1nsnc1N1CCOCC1,2.23
13,CCCn1c(=O)[nH]c(=O)c2[nH]cnc21,3.64
14,CC(COc1ccccc1)NC(C)C(O)c1ccc(O)cc1 (stereo not given),-17.2
15,Cc1cc(NC(=O)C2=C(O)c3ccccc3S(=O)(=O)N2C)no1,16.9
16,CCN(CC)CC#CCOC(=O)C(O)(c1ccccc1)C1CCCCC1 (stereo not given),-0.33
17,CN1CCN2c3ccccc3Cc3ccccc3C2C1 (stereo not given),1.02
18,O=C(O)Cc1cc(I)c(Oc2ccc(O)c(I)c2)c(I)c1,-4.12
19,CC(=O)N[C@@H](CS)C(=O)O,12.8
20,CN(CCO)CC(O)Cn1cnc2c1c(=O)n(C)c(=O)n2C (stereo not given) (tested in a mixture with another compound),-2.31
21,N=c1c[n+](N2CCOCC2)[n-]o1,-4.17
22,CC(=O)NS(=O)(=O)c1ccc(N)cc1,6.32
23,CN(C)CCOc1ccccc1Cc1ccccc1,11
24,CC(=O)OCC(=O)[C@@]1(O)[C@H](C)C[C@H]2[C@@H]3CCC4=CC(=O)C=C[C@]4(C)[C@@]3(F)[C@@H](O)C[C@@]21C,-15.8
25,c1ccc2[nH]c(-c3cscn3)nc2c1,-4.19
